Results published in the supplement of paper PMC8728848.
This is one part of a sample in which the strongest signals are shown more often than they occur.

How the values were obtained:
Test in all cases: glycan array binding signal (z-score within array); higher = stronger binding
Settings in all cases: glycan notation: IUPAC condensed, linker removed
[1] = target: Fuc(a1-2)Gal(b1-4)Fuc(a1-3)]GlcNAc(b1-2)Man(a1-3)[Fuc(a1-2)Gal(b1-4)[Fuc(a1-3)]GlcNAc(b1-2)Man(a1-6)]Man(b1-4)GlcNAc(b1-4)GlcNAc
How it was run: (§1)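 The binding signal is a Z-score computed within each array. Data were drawn from 3228 arrays in the Consortium for Functional Glycomics database, restricted to those with a known protein sequence. Scores were averaged over arrays of the same protein sequence at different concentrations or buffers, and over linkers, and negative values can be taken as non-binding.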

[2] = target: Fuc(a1-2)Gal(b1-4)GlcNAc(b1-2)Man(a1-3)[Fuc(a1-2)Gal(b1-4)GlcNAc(b1-2)Man(a1-6)]Man(b1-4)GlcNAc(b1-4)[Fuc(a1-6)]GlcNAc
How it was run: as §1

[3] = target: Fuc(a1-2)Gal(b1-4)GlcNAc(b1-2)[Fuc(a1-2)Gal(b1-4)GlcNAc(b1-4)]Man(a1-3)[Fuc(a1-2)Gal(b1-4)GlcNAc(b1-2)Man(a1-6)]Man(b1-4)GlcNAc(b1-4)GlcNAc
How it was run: as §1

[4] = target: Fuc(a1-2)[Gal(a1-3)]Gal(b1-3)GlcNAc(b1-2)Man(a1-3)[Fuc(a1-2)[Gal(a1-3)]Gal(b1-3)GlcNAc(b1-2)Man(a1-6)]Man(b1-4)GlcNAc(b1-4)[Fuc(a1-6)]GlcNAc
How it was run: as §1

[5] = target: Fuc(a1-2)[Gal(a1-4)]Gal(b1-4)GlcNAc
How it was run: as §1

[6] = target: Fuc(a1-3)[Gal(b1-4)]Glc6S
How it was run: as §1

[7] = target: Fuc(a1-3)[Gal(b1-4)]GlcNAc6S
How it was run: as §1

[8] = target: Fuc(a1-3)[GalNAc(b1-4)]GlcNAc6S
How it was run: as §1

Gal(a1-3)Gal(b1-3)GlcNAc = target: Gal(a1-3)Gal(b1-3)GlcNAc
How it was run: as §1

Gal(a1-3)GalNAc = target: Gal(a1-3)GalNAc
How it was run: as §1

[9] = target: Gal(b1-3)GalNAc(b1-3)Gal(a1-4)Gal(b1-4)Glc
How it was run: as §1

[10] = target: Gal(b1-3)GlcNAc(b1-6)Gal(b1-4)GlcNAc
How it was run: as §1

[11] = target: Gal(b1-3)[Neu5Ac(a2-6)]GalNAc
How it was run: as §1

[12] = target: Gal(b1-4)GlcNAc(b1-2)[Gal(b1-4)GlcNAc(b1-6)]Man(a1-6)[Gal(b1-4)GlcNAc(b1-2)Man(a1-3)]Man(b1-4)GlcNAc(b1-4)[Fuc(a1-6)]GlcNAc
How it was run: as §1

[13] = target: Gal(b1-4)GlcNAc(b1-3)Gal(b1-4)GlcNAc(b1-3)[Gal(b1-4)GlcNAc(b1-3)Gal(b1-4)GlcNAc(b1-6)]GalNAc
How it was run: as §1

[14] = target: Gal(b1-4)GlcNAc(b1-3)[GlcNAc(b1-6)]Gal(b1-4)GlcNAc
How it was run: as §1

[15] = target: GalNAc(a1-3)GalNAc(b1-3)Gal(a1-4)Gal(b1-4)Glc
How it was run: as §1

[16] = target: GalNAc(b1-3)Gal(a1-6)Gal(b1-4)Glc
How it was run: as §1

[17] = target: GalNAc(b1-4)GlcNAc(b1-2)Man
How it was run: as §1

[18] = target: GalNAc(b1-4)GlcNAc(b1-2)Man(a1-3)[GalNAc(b1-4)GlcNAc(b1-2)Man(a1-6)]Man(b1-4)GlcNAc(b1-4)GlcNAc
How it was run: as §1

GalNAc3S(b1-4)GlcNAc = target: GalNAc3S(b1-4)GlcNAc
How it was run: as §1

[19] = target: GlcNAc(a1-3)Gal(b1-4)GlcNAc
How it was run: as §1

[20] = target: GlcNAc(a1-4)Gal(b1-4)GlcNAc(b1-3)Gal(b1-4)Glc
How it was run: as §1

[21] = target: GlcNAc(b1-2)Man(a1-3)[GlcNAc(b1-2)Man(a1-6)]Man(b1-4)GlcNAc(b1-4)GlcNAc
How it was run: as §1

[22] = target: GlcNAc(b1-2)Man(a1-3)[GlcNAc(b1-4)][GlcNAc(b1-2)Man(a1-6)]Man(b1-4)GlcNAc(b1-4)GlcNAc
How it was run: as §1

B1: AFCNVH (Aspergillus fumigatus) (protein)
chain: MSLRGFHTTCDTIVLKDKHILSSRCKRPDGTYSFSEIDLNDCLGNNNGKFVWGGESFVDSASQVNLALEGGEGRPMLHAQLNDWHGSVQSASVNLGECIQNEAGGLEYMHC
glycan array binding signal (z-score) [1]: -0.233
glycan array binding signal (z-score) [2]: -0.175
glycan array binding signal (z-score) [3]: -0.277
glycan array binding signal (z-score) [4]: -0.326
glycan array binding signal (z-score) [5]: 0.231
glycan array binding signal (z-score) [6]: -0.331
glycan array binding signal (z-score) [7]: -0.372
glycan array binding signal (z-score) [8]: 0.612
glycan array binding signal (z-score) (Gal(a1-3)Gal(b1-3)GlcNAc): -0.453
glycan array binding signal (z-score) (Gal(a1-3)GalNAc): -0.37
glycan array binding signal (z-score) [9]: -0.212
glycan array binding signal (z-score) [10]: -0.391
glycan array binding signal (z-score) [11]: -0.504
glycan array binding signal (z-score) [12]: -0.378
glycan array binding signal (z-score) [13]: -0.168
glycan array binding signal (z-score) [14]: 4.53
glycan array binding signal (z-score) [15]: -0.347
glycan array binding signal (z-score) [16]: -0.462
glycan array binding signal (z-score) [17]: 4.18
glycan array binding signal (z-score) [18]: 4.08
glycan array binding signal (z-score) (GalNAc3S(b1-4)GlcNAc): 1.43
glycan array binding signal (z-score) [19]: 4.61
glycan array binding signal (z-score) [20]: 3.99
glycan array binding signal (z-score) [21]: -0.164
glycan array binding signal (z-score) [22]: 4.58
